EWS-Fli block: blocks EWS/Fli oncoprotein-driven transcription. A673 NR0B1-luciferase reporter, viability-normalised. inhibition, % at 12.6 µM. 350,000 tested, 0.67% active. AID 651661;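 active = mean inhibition of at least 50% after viability correction, with every replicate also passing that limit; inconclusive = mean reaches 50% but only one of two replicates passes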;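 also: firefly luciferase signal divided by Alamar Blue viability fluorescence both relative to DMSO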
Shn3 inh set2: reduces Shn3 3'UTR luciferase signal in osteoblasts; Clone20 osteoblast Shn3 3'UTR firefly luciferase, 24 h; inhibition, % at 12.5 µM; 360,000 tested, 0.52% active; AID 588674;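 active = mean inhibition of at least 75% with every replicate also reaching 75%; inconclusive = mean inhibition at least 75% but some replicate below; inactive = mean inhibition below 75%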;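 also: 0% = median of neutral control wells and 100% = pilot-screen positive control compound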
TRPM1 prom inh: inhibitors of MITF-driven TRPM1 promoter in melanoma cells; SK-MEL-5 TRPM1 promoter luciferase, 24 h; inhibition, % at 12.5 µM; 330,000 tested, 0.83% active; AID 488899;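 active = mean inhibition across replicates of 60% or more, whatever share of single replicates reaches that level; inconclusive = some that reach 60%, reason not given; inactive = mean inhibition across replicates below 60%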
PAX8 reporter: lowers PAX8-driven luciferase in RMG-I cells. 360,000 tested, 1.2% active. inhibition, % at 12.6 µM. RMG-I TPO-luciferase reporter, SteadyGlo, 24 h;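 active = mean replicate inhibition at least 60% with every replicate also reaching 60%; inconclusive = only one of the two criteria is met; inactive = mean below 60% and not all replicates reaching 60%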;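 also: luciferase light reporting Pax8 driven TPO promoter activity; plate controls were median of neutral control wells for no effect and mitoxantrone controls for full effect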
ABHD5-PLIN5 inh: ABHD5-PLIN5 protein interaction inhibition. Split G. princeps luciferase complementation, luminescence, 4 h. inhibition, % at 4 µM. 360,000 tested, 0.78% active. AID 602281;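 active = inhibition above the mean inhibition across every tested compound plus 3 SD, cut at about 22% in these data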;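 also: 0% = DMSO only wells and the 100% control is not disclosed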
Target sequence (Q00G26 whole entry, looked up): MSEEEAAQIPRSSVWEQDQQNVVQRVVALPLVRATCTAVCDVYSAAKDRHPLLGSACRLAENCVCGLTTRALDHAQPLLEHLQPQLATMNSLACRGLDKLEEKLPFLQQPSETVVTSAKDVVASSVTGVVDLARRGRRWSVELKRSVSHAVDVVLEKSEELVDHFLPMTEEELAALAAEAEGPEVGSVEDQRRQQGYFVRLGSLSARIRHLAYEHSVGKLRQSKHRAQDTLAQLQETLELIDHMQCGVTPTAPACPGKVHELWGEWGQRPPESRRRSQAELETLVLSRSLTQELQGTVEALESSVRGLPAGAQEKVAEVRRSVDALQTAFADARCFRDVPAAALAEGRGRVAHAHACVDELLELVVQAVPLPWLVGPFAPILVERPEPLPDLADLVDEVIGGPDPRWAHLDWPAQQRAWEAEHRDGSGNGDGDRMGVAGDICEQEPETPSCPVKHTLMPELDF
Target sequence (Q8WTS1 whole entry, looked up): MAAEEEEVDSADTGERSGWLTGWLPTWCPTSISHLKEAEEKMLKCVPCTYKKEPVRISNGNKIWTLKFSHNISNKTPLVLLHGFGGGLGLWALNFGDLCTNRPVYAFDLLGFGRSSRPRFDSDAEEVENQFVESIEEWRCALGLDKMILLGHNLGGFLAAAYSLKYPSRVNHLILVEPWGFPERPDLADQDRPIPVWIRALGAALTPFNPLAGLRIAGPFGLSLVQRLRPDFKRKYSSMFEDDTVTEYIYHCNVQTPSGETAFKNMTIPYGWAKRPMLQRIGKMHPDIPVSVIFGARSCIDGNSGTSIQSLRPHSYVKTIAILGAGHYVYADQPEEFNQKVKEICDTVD
Peg3 promoter: inhibitors of Peg3 promoter. 360,000 tested, 1.7% active. HeLa PEG-Prom luciferase reporter, luminescence, overnight. inhibition, % at 20 µM;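 active = inhibition of at least 50% at 20 µM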
Numbers without * were called inactive; ? = inconclusive; . = no result shown. This is a sample that favours compounds with a hit; in the whole collection about 3% have one here.

SMILES	EWS-Fli block	Shn3 inh set2	TRPM1 prom inh	PAX8 reporter	ABHD5-PLIN5 inh	Peg3 promoter
Cc1noc2ncnc(Oc3cc(Cl)ccc3Cl)c12	-2.6	7.2	7.7	21.0	-3.2	93.6*
Cc1cc(C)n(-c2nc(N(c3ccccc3)c3ccccc3)nc(-n3nc(C)cc3C)n2)n1	.	77.7	70.7*	.	2.2	107.5*
COc1ccc2nc(SCC(=O)NC3CCCC3)c(C)cc2c1	55.1*	-28.0	24.1	13.8	-3.4	39.2
C[C@H](CO)N1C[C@H](C)[C@H](CN(C)C(=O)Cc2cccnc2)Oc2ncc(/C=C/c3ccccc3)cc2C1=O	-4.5	.	.	4.0	.	.
CC(C)CN(C(=O)COC(=O)c1ccc([N+](=O)[O-])s1)c1c(N)n(Cc2ccccc2)c(=O)[nH]c1=O	-2.9	3.5	60.5*	-2.2	-0.7	-12.7
FC(F)(F)c1nnc2c(Sc3ccccn3)nc3ccccc3n12	.	-41.9	46.3	114.0*	8.8	23.9
C[C@H](NC(=O)[C@H]1[C@H](CO)[C@H]2Cn3c(cccc3=O)[C@H]2N1S(C)(=O)=O)c1ccccc1	-11.1	.	.	-0.1	.	.
COc1cccc(S(=O)(=O)N(C)C[C@@H]2OCc3ccccc3-c3c(n(C)c4ccccc34)C(=O)N([C@@H](C)CO)C[C@@H]2C)c1	7.1	.	.	82.0*	.	.
CS(=O)(=O)N1C[C@@H]2N[C@H](C1)[C@@H]2c1ccc(-c2ccccc2)cc1	0.8	.	.	75.6*	.	.
C[C@@H]1CN([C@H](C)CO)C(=O)c2cccc(NC(=O)NC3CCCCC3)c2O[C@H]1CN(C)S(=O)(=O)c1ccccc1	-14.4	.	.	-10.0	.	.
O=C(Nc1nc2cc(Cl)ccc2s1)C1CCCN(S(=O)(=O)c2cccc3cccnc23)C1 (stereo not drawn)	.	28.9	12.9	.	-7.3	59.8*
O=C(NCC[C@H]1CC[C@H](NC(=O)c2ccccc2F)[C@H](CO)O1)c1cnccn1	-2.3	.	.	-5.1	.	.
Cc1ccccc1S(=O)(=O)NCC[C@@H]1CC[C@H](NC(=O)C2CCCCC2)[C@H](CO)O1	11.1	.	.	14.5	.	.
COc1ccc(CCNC(=O)/C=C/c2ccco2)cc1	4.1	7.2	-18.4	-20.0	7.3	-11.0
Cc1ccc(-c2csc3ncnc(SCC(=O)c4ccc5c(c4)OCCO5)c23)cc1	.	-0.4	15.0	.	-3.7	27.0
O=S(=O)(c1ccc(F)cc1)N1C[C@@H]2[C@H](c3ccccc31)[C@H](CO)N2Cc1ccc2c(c1)OCO2	22.9	.	.	-4.1	.	.
C=CCn1c2ccccc2c2nnc(SCCCn3c(=O)[nH]c4ccccc43)nc21	.	17.3	4.3	.	5.9	65.3*
C[C@H]1CN([C@@H](C)CO)C(=O)c2cccc(NC(=O)NC3CCCCC3)c2O[C@@H]1CN(C)S(=O)(=O)c1ccc(Cl)cc1	14.1	.	.	-1.0	.	.
C[C@H]1CN([C@@H](C)CO)C(=O)c2cccc(NS(=O)(=O)c3ccc(Cl)cc3)c2O[C@H]1CN(C)CC1CC1	14.1	.	.	-21.3	.	.
OC[C@H]1[C@H](c2ccccc2)C2(CN(Cc3cccnc3)C2)N1Cc1ccncc1	2.9	.	.	.	.	.
Cn1cc(CN2CCC(C(=O)NC(c3ccc(-c4ccccc4)cc3)c3cnccn3)CC2)c2ccccc21 (stereo not drawn)	9.3	-29.4	.	39.7	6.9	107.2*
C[C@@H]1CN([C@H](C)CO)C(=O)c2cc(NC(=O)C3CCCCC3)ccc2O[C@@H](C)CCCCO[C@H]1CN(C)Cc1ccc2c(c1)OCO2	10.5	.	.	8.1	.	.
Cc1nc(N)c(C#N)c(-c2ccccc2)c1C	.	3.4	2.8	.	-1.4	18.3
CCOc1ccc(C(=O)CCC(=O)N(CC)CC(=O)NCc2cccs2)cc1	-6.8	-8.7	-3.1	-11.1	-6.1	-20.4
Cc1cccc(OCc2n(CC(=O)OC3CC(C)CCC3C(C)C)c3ccccc3[n+]2C)c1 (stereo not drawn)	.	6.5	96.2*	.	19.1	102.8*
SMILES	EWS-Fli block	Shn3 inh set2	TRPM1 prom inh	PAX8 reporter	ABHD5-PLIN5 inh	Peg3 promoter
CCOC(=O)/C=C/C(=O)Nc1ccc(S(=O)(=O)N(C)c2ccccc2)cc1	15.7	73.9	5.8	8.4	6.9	59.2*
O=C(C[C@@H]1CC[C@@H]2[C@H](COC[C@H](O)CN2S(=O)(=O)c2ccccc2F)O1)N1CCC(Cc2ccccc2)CC1	12.3	.	.	15.0	.	.
O=C(NC[C@H]1CC[C@@H]2[C@@H](CN2C(=O)Cc2ccncc2)O1)C1CCOCC1	2.5	.	.	-3.8	.	.
Nc1nc(N)nc(-c2cc([N+](=O)[O-])ccc2O)n1	-26.5	-24.4	10.1	-9.2	-2.9	59.9*
O=C1/C(=C/c2ccc(N3CCOCC3)o2)SC(=Nc2ccccc2)N1CCc1c[nH]c2ccccc12	.	96.9*	55.0	.	76.7*	102.0*
CCN(CC)c1ccc2cc(-c3nc4ccccc4[nH]3)c(=O)oc2c1	.	49.3	78.8*	.	-22.0	70.5*
O=C(NCc1ccc2c(c1)OCO2)C(C(=O)c1ccccc1)n1cc(Cl)ccc1=O (stereo not drawn)	-5.4	-37.8	10.4	84.8*	4.0	-0.3
CN(C)C(=O)C[C@@H]1CC[C@@H](NC(=O)NC2CCCCC2)[C@@H](CO)O1	6.8	.	.	12.3	.	.
O=C(NC(=S)NCc1ccccc1)c1ccccc1	.	12.8	104.3*	7.5	-4.2	-21.0
CCOC(=O)CSc1nc(C)cc(C)c1C#N	.	4.7	6.3	.	6.0	-22.6
Nc1nonc1C(=O)NCCNCc1cc(Br)ccc1OCc1ccccc1F	.	84.6*	11.7	.	13.4	-11.0
CC(C)C[C@H]1CN([C@@H](CC(C)C)CN2CCCC2CN2C(=S)NC[C@@H]2Cc2ccc(O)cc2)C(=S)N1CC1CCCCCC1 (stereo partly drawn)	16.9	44.7	-2.2	-23.2	-9.0	90.8*
Cc1cc(C(F)(F)F)c(C#N)c(SCC(=O)Nc2nc3ccccc3s2)n1	46.4	9.5	25.4	-139.2	-1.4	-76.9
CNC(=O)C[C@@H]1CC[C@H]2[C@@H](COc3ccc(NC(=O)Nc4ccc(Cl)cc4)cc3C(=O)N2C)O1	-3.3	.	.	-3.3	.	.
CCCC#Cc1ccc([C@H]2[C@@H](CO)N3C(=O)CN(C(=O)c4ccc(F)cc4)C[C@H]23)cc1	-5.9	.	.	.	.	.
NC(=O)C1CCN(C(=O)/C=C/c2cccc(Br)c2)CC1	4.6	-4.0	12.0	-27.6	4.0	3.2
CC1CCC(C(C)C)C(OC(=O)Cn2c(-c3ccc(F)cc3)[n+](C)c3ccccc32)C1 (stereo not drawn)	13.4	72.0	79.6*	94.2*	9.6	62.1*
CC(=O)N(C)C[C@@H]1OCc2ccccc2-c2ccccc2C(=O)N([C@@H](C)CO)C[C@@H]1C	-1.1	.	.	-9.5	.	.
O=C1C=CCCN1C(=O)/C=C/c1cccc(Br)c1	64.3*	.	.	11.2	.	.
C[C@@H]1CN([C@@H](C)CO)C(=O)c2cc(NS(=O)(=O)c3ccc(Cl)cc3)ccc2O[C@@H](C)CCCCO[C@H]1CN(C)C	-2.1	.	.	80.1*	.	.
CCCCC1CCC(C(=O)N(CCC(C)C)c2c(N)n(CCCC)c(=O)[nH]c2=O)CC1 (stereo not drawn)	-0.4	-0.2	.	-15.4	1.4	98.2*

Source: PubChem
